Reference: PubChem BioAssay (Tox21)
A number with no mark means an inactive call. Results filed as inconclusive are left out. Activity calls are given as the source filed them. Calls come from the whole dose curve.

Test system: not listed separately
Assay: Nuclear factor erythroid 2-related factor 2/antioxidant responsive element (Nrf2/ARE) small molecule agonists: luciferase reporter gene qHTS assay in human keratinocytes (AID 1919969)
Conditions: KeratinoSens HaCaT ARE-luciferase, luminescence, 24 h; series mostly up to 92.4 µM; activity, positive = activation: at the top concentration
% is set by controls: 0 for no effect and ±100 for the full control effect.
Note: nearly all actives have a fitted effect of over 35% in size.

Structure (SMILES) | activity, positive = activation
COCCOCCOCCOCCOC | 5.34%
C=C(C)[C@H]1CC=C(C)CC1 | -14%
CC(C)C1CCC(O)CC1 (stereo unspecified) | -14.1%
C=CC(C)(CCC=C(C)C)OC(=O)CC (stereo unspecified) | -13.1%
[O-][n+]1ccc(Cl)cc1 | -6.56%
CC(C)CCO | -7.14%
O=C(O)CCS | 0.519%
Cc1cc(C)c(N=Nc2c(O)c(S(=O)(=O)O)cc3cc(S(=O)(=O)O)ccc23)cc1C | -2.39% [at 8.39 µM]
Cc1ccc(Nc2ccc(O)c3c2C(=O)c2ccccc2C3=O)cc1 | 1.11%
C1=COCCC1 | -5.28%
NCCNCCN | -8.13%
CC(=O)N1C[C@H](O)C[C@H]1C(=O)O | -8.62% [at 42.5 µM]

Target: Gonadotropin-releasing hormone receptor (Homo sapiens) (UniProt P30968)
Sequence (P30968 whole entry, looked up): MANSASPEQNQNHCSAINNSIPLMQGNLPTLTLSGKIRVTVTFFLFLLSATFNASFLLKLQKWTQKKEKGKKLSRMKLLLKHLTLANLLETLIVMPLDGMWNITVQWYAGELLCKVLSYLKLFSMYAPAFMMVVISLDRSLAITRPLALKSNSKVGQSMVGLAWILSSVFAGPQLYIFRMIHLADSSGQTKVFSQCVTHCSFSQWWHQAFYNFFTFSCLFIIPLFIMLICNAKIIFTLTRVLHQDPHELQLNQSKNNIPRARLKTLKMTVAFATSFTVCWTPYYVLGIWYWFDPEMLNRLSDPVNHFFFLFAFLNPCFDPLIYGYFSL
Assay: Human gonadotropin-releasing hormone receptor (GnRHR) small molecule agonists, calcium flux assay in GnRHR-HEK293 cells (AID 1920063); note: potency is the fitted concentration of half-maximal effect
Conditions: calcium flux fluorescence, agonist mode; series mostly up to 57.6 µM; activity change: at the top concentration
In short: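 Cells: HEK293 stably expressing human GnRHR. Steps: overnight (18 h) culture, 1 h calcium dye loading at 37 C, compound addition, kinetic fluorescence read at 480/540 nm. Each compound tested at 15 concentrations in triplicate.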

Structure (SMILES) | activity change | Potency
Nc1nc(=O)n([C@@H]2O[C@H](CO)[C@@H](O)[C@@H]2F)cc1I | -0.551% [at 26.4 µM, stronger effect = higher value] | 
Cc1cc(C)cc(O)c1 | -1.19% | 
COc1cc(C(=O)N2CCOCC2)cc(OC)c1OC | 0.898% [at 26.4 µM, stronger effect = higher value] | 
CCCO | 1.39% | 
CC12CCC(C1)C(C)(C)C2O (stereo unspecified) | -0.453% | 
[O]=[Zr] | 1% | 
C1CCC(SSC2CCCCC2)CC1 | -0.894% | 
CCCC[C@H]1CN(CC2CCOCC2)C(=O)OC12CCN(C1(C)CCN(C(=O)c3c(C)ncnc3C)CC1)CC2 | 0.863% | 
Cc1ccccc1S(=O)(=O)O | 0.416% | 
NC(=O)c1ccc(N)cc1 | -0.776% | 
FC(F)(F)C(Cl)Br (stereo unspecified) |  | inactive
CCCCCCCCSCCO | 7.23% | 
Cc1ccccc1C(N)=O | -0.0704% | 
CC12CC3CC(C)(C1)CC(N)(C3)C2 | -0.133% [at 26.4 µM, stronger effect = higher value] | 
O[C@@H]([C@H](O)[C@H](O)CBr)[C@H](O)CBr | 0.213% | 
CCOc1ccc(N)c([N+](=O)[O-])c1 | 1.67% | 
CC(=O)NCc1c(I)c(NC(C)=O)c(I)c(C(=O)O)c1I | -1.49% [at 26.4 µM, stronger effect = higher value] | 
Nc1cc([N+](=O)[O-])ccc1Cl | 0.08% | 
Cc1c(C(=O)c2c[nH]n(C)c2=O)ccc(S(C)(=O)=O)c1C1=NOCC1 | 1.34% [at 26.4 µM, stronger effect = higher value] | 
CC(C[N+](C)(C)C)OC(N)=O (stereo unspecified) |  | 13.5 µM (active)

Structure (SMILES) | activity change | Potency
O=S(=O)(O)c1ccccc1O | -0.136% | 
Cc1cccc(N(C)C)c1 | -1.33% | 
OCC1CCC(CO)CC1 (stereo unspecified) | 0.588% | 
C=CCOC(=O)CCCCCC | 0.0335% | 
CCN(CC)S(=O)(=O)c1ccc(C(=O)O)cc1 | -0.0198% [at 26.4 µM, stronger effect = higher value] | 
NNS(=O)(=O)c1ccc(Oc2ccc(S(=O)(=O)NN)cc2)cc1 | 1.71% | 
O=Cc1ccc(C(=O)O)cc1 | -0.284% | 
COCCOCCOCCOCCOC | 0.992% | 
C=C(C)[C@H]1CC=C(C)CC1 | 3.24% | 
CC(C)C1CCC(O)CC1 (stereo unspecified) | -0.0064% | 
C=CC(C)(CCC=C(C)C)OC(=O)CC (stereo unspecified) | 1.31% | 
[O-][n+]1ccc(Cl)cc1 | -0.422% | 
CC(C)CCO | -0.876% | 
O=C(O)CCS | 2.94% | 
Cc1cc(C)c(N=Nc2c(O)c(S(=O)(=O)O)cc3cc(S(=O)(=O)O)ccc23)cc1C | 0.758% [at 5.22 µM, stronger effect = higher value] | 
Cc1ccc(Nc2ccc(O)c3c2C(=O)c2ccccc2C3=O)cc1 | 0.162% | 
C1=COCCC1 | -0.482% | 
NCCNCCN |  | inactive
CC(=O)N1C[C@H](O)C[C@H]1C(=O)O | -0.139% [at 26.4 µM, stronger effect = higher value] | 
